Ecoli rRNA inh: inhibitors of bacterial rRNA selective over humanized ribosomes; GFP signal change (wild-type ribosome), % (no concentration beside the values); E. coli WT GFP vs humanized-ribosome RFP mutants, fluorescence, 24 h; stronger effect = lower value; DMSO median 0, no signal -100; 1.6% of 350,000 active;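 active means significant combined selectivity score with lowered wild-type GFP, culture density cut under 30%, mutant RFP and density less affected; inactive means any of these conditions unmet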
RAD52 anneal inh: blocks human RAD52 DNA annealing. 0.46% of 360,000 active. inhibition, % at 18.7 µM. P43351. recombinant RAD52 DNA annealing, FRET fluorescence;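 active means every replicate showing at least 50% inhibition; inconclusive means mean inhibition at least 50% but not in every replicate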
CASP6 VEID inh: caspase-6 (human) enzyme inhibition; P55212; purified caspase-6, Z-VEID-R110 cleavage fluorescence; inhibition, % at 12.5 µM; 0.53% of 350,000 active; AID 686996;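 active means mean inhibition across replicates at least about 35%, with every replicate also reaching that limit, limit read from the data; inconclusive means only one of the two criteria met; inactive means neither criterion met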
NSD2 HMT inh: inhibitors of human histone methyltransferase NSD2. O96028. NSD2 peptide methylation, AlphaScreen, 120 min. inhibition, % at 12.5 µM. 0.54% of 310,000 active; in the data active means inhibition above about 50%
Target sequence (O96028 whole entry, looked up): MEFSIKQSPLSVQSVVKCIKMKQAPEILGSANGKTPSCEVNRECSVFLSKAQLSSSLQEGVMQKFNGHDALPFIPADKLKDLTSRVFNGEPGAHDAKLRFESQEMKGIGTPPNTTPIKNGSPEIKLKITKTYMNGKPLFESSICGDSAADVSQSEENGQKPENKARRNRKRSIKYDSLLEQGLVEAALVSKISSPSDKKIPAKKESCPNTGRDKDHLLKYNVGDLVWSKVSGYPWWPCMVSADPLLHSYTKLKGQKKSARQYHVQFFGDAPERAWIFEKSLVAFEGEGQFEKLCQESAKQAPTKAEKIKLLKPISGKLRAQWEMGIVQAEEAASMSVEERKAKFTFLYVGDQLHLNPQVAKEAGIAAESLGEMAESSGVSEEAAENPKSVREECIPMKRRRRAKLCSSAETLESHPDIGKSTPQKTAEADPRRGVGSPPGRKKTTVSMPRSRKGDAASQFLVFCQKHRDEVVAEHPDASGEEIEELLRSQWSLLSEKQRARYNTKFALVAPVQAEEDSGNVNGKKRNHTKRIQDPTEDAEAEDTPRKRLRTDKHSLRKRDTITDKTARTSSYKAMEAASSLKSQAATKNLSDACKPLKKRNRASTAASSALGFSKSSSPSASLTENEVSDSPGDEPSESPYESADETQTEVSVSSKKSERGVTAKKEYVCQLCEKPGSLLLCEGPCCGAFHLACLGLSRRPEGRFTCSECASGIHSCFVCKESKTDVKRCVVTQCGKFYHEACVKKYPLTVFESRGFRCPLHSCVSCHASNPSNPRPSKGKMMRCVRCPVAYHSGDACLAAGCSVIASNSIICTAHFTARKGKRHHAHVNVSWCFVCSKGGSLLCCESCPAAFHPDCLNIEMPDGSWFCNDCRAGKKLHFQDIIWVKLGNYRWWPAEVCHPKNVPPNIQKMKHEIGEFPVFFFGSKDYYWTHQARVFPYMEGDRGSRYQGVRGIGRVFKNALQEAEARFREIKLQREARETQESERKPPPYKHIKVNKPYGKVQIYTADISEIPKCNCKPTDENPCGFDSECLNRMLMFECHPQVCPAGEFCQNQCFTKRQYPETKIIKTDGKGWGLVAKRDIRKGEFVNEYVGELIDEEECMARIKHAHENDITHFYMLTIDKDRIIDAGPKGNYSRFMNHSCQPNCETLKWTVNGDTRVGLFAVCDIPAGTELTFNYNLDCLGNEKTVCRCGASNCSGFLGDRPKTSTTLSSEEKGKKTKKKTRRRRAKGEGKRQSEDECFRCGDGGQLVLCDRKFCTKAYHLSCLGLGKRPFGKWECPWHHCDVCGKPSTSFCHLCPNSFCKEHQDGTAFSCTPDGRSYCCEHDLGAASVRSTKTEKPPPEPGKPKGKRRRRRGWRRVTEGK
MLL AF4-AF9 inh: inhibitors of human MLL-AF4/AF9 interaction | AlphaScreen, biotin-AF4 peptide binding to FLAG-AF9 | inhibition, % at 10 µM | 0.47% of 350,000 active;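 active means every replicate reaching a set inhibition limit, whatever the replicate mean, cut at about 25% in these data; inconclusive means mean inhibition reaches that limit but some replicates miss it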
DNA binder FP: DNA binding artifact in RAD52 counter-screen; Salmon sperm DNA/acridine orange FP displacement; 8% of 1,000 active; AC50, µM; shares compounds with RAD52 anneal inh;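 active means fitted half-maximal concentration for signal loss at or below twice the highest dose tested, in every separate run, actives reach about 64 µM in these data; inconclusive means runs disagree, or flat partial signal loss, or poor fit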
Large screens that a line does not name were inactive (follow-up assays come after a bar, where shown); ! = not active in a repeat. Rows were chosen to be rich in hits. Some 2.5% of all compounds tested hit in one or more screens of this group.

CC(C)c1ccc(CNC(=O)CCc2ccccc2)cc1	none
C#CCOCCOCCOCCNc1nc(N2CCN(C(=O)[C@H](CCCCN)n3cc([C@@H](N)[C@H](C)CC)nn3)CC2)nc(N2CCN(C(=O)[C@H](CCCCN)n3cc([C@@H](N)CC(N)=O)nn3)CC2)n1	RAD52 anneal inh 54, MLL AF4-AF9 inh 60 (no result: NSD2 HMT inh) | DNA binder FP inactive
CCN1CCN(c2cc(C)c3cc(NC(=S)N4CCOCC4)ccc3n2)CC1	RAD52 anneal inh 78 | DNA binder FP inactive
Nc1c2ccccc2nc2ccccc12	Ecoli rRNA inh -43!, RAD52 anneal inh 98 | DNA binder FP 33µM
O=C(C[C@@H]1CC[C@H](NS(=O)(=O)c2ccc(F)cc2)[C@@H](CO)O1)NCc1ccc(Cl)c(Cl)c1	none (no result: NSD2 HMT inh)
C[C@@H]1CN([C@@H](C)CO)C(=O)c2cc(NC(=O)Nc3ccc(C(F)(F)F)cc3)ccc2O[C@@H](C)CCCCO[C@H]1CN(C)C(=O)Nc1ccccc1	none (no result: RAD52 anneal inh, CASP6 VEID inh, NSD2 HMT inh, MLL AF4-AF9 inh)
CCCN1CCN(C(=S)Nc2ccc3nc(N4CCN(CC)CC4)cc(C)c3c2)CC1	RAD52 anneal inh 89 (no result: NSD2 HMT inh) | DNA binder FP inactive
CC(C)(c1ccccc1)c1ccc(OCCCN2CCNCC2)cc1	RAD52 anneal inh 57 | DNA binder FP inactive
CC(C)C#Cc1cnc2c(c1)C(=O)N([C@H](C)CO)C[C@H](C)[C@@H](CN(C)C(=O)C1CCC1)O2	none (no result: NSD2 HMT inh)
Cc1ccc2cc(CN(CC3CCCO3)C(=O)NC3CCCCC3)c(=O)[nH]c2c1C (centres undefined)	none (no result: Ecoli rRNA inh, RAD52 anneal inh, CASP6 VEID inh, MLL AF4-AF9 inh)
CCN1CCN(c2cc(C)c3cc(NC(=S)N(CC)CC)ccc3n2)CC1	RAD52 anneal inh 68, MLL AF4-AF9 inh 25 (no result: NSD2 HMT inh) | DNA binder FP inactive
COc1cc2cc(CN(CCc3cccc(C)c3)C(=S)NCCCN(C)C)c(=O)[nH]c2cc1OC	Ecoli rRNA inh -38, RAD52 anneal inh 51 | DNA binder FP inactive
CN(C)CCNc1nc(Oc2cccc(F)c2)c2sccc2n1	RAD52 anneal inh 58 | DNA binder FP inactive
COc1cc(-c2nc3cnccn3c2Nc2ccccc2)ccc1O	none (no result: NSD2 HMT inh)
Cc1cc(N2CCN(C)CC2)nc2ccc(NC(=S)N3CCN(c4ccccn4)CC3)cc12	RAD52 anneal inh 71 | DNA binder FP inactive
CSc1ncccc1C(=O)Nc1ncc(C)s1	none
C#CCOCCOCCOCCNc1nc(N2CCN(C(=O)[C@H]([C@@H](C)CC)n3cc([C@@H](N)CO)nn3)CC2)nc(N2CCN(C(=O)[C@H](CCCCN)n3cc([C@@H](N)CC(C)C)nn3)CC2)n1	RAD52 anneal inh 52 (no result: NSD2 HMT inh) | DNA binder FP inactive
Oc1c(CN2CCCCC2)ccc2cccnc12	Ecoli rRNA inh -13, RAD52 anneal inh 63, CASP6 VEID inh 69 (no result: NSD2 HMT inh) | DNA binder FP inactive
N=c1n(CCN2CCCCC2)c2ccccc2n1CC(=O)c1cccc([N+](=O)[O-])c1	RAD52 anneal inh 75 (no result: NSD2 HMT inh) | DNA binder FP inactive
COc1ccccc1OCc1nc(C#N)c(NCCCn2ccnc2)o1	none
COCC(=O)N(C)C[C@H]1Oc2cc(-c3ccccc3)ccc2S(=O)(=O)N([C@H](C)CO)C[C@@H]1C	none (no result: NSD2 HMT inh)
Cc1ccc(S(=O)(=O)N2CCN(c3nc(CN4CCOCC4)nc4sc(C)c(C)c34)CC2)c(C)c1	none (no result: Ecoli rRNA inh, RAD52 anneal inh, CASP6 VEID inh, MLL AF4-AF9 inh)
C[C@@H]1CCCCO[C@@H](CN(C)C(=O)Nc2ccccc2)[C@H](C)CN([C@@H](C)CO)C(=O)c2cc(N(C)C)ccc2O1	none (no result: NSD2 HMT inh)
Cc1cc(C)c2c(N)c3cccc(C)c3nc2n1	RAD52 anneal inh 78 | DNA binder FP 32µM
Cc1ccc2nc(N=C(N)N)nc(C)c2c1	RAD52 anneal inh 51 | DNA binder FP inactive
CCc1ccc2nc(N=C(N)N)nc(C)c2c1	RAD52 anneal inh 51 | DNA binder FP inactive
CN1CCN(C2CCN(c3ccc(Nc4nnc(Cl)c(Nc5ccccc5S(C)(=O)=O)n4)c(OC(CF)CF)c3)CC2)CC1	RAD52 anneal inh 51 (no result: NSD2 HMT inh, MLL AF4-AF9 inh) | DNA binder FP inactive
COc1ccc(S(=O)(=O)N2C[C@@H](O)COC[C@@H]3O[C@H](CC(=O)N(C)C)CC[C@H]32)cc1	none (no result: NSD2 HMT inh)
CC(=O)Nc1cccc(Oc2nc(NCCN(C)C)nc3ccsc23)c1	RAD52 anneal inh 90 | DNA binder FP inactive
CNC[C@H]1OCCCC[C@H](C)Oc2ccc(NS(C)(=O)=O)cc2C(=O)N([C@@H](C)CO)C[C@@H]1C	none (no result: NSD2 HMT inh)
Cc1nc(N=C(N)N)nc2ccccc12	RAD52 anneal inh 61 | DNA binder FP inactive
Cc1ccc(NC(=S)NNC(=O)C2CC2c2ccc(C)cc2)cc1 (centres undefined)	none (no result: Ecoli rRNA inh, RAD52 anneal inh, CASP6 VEID inh, MLL AF4-AF9 inh)
CC(C)CC#Cc1ccc([C@H]2[C@H]3CN(C(=O)c4ccc5c(c4)OCO5)CCCCN3[C@H]2CO)cc1	none (no result: NSD2 HMT inh)
C[C@@H]1CN([C@@H](C)CO)C(=O)Cc2cc(N(C)C)ccc2O[C@H]1CN(C)Cc1ccc(Oc2ccccc2)cc1	none (no result: RAD52 anneal inh, CASP6 VEID inh, NSD2 HMT inh, MLL AF4-AF9 inh)
CN(C)c1ccc(C(CNC(=O)c2ccc(Br)o2)N2CCCC2)cc1 (centres undefined)	none (no result: Ecoli rRNA inh, RAD52 anneal inh, CASP6 VEID inh, MLL AF4-AF9 inh)
Cc1nc(N2[C@H](CO)[C@H](c3ccccc3)[C@H]2CNCC2CCCC2)sc1C	none (no result: NSD2 HMT inh)
C/C=C/c1cccc(-c2nc(C(=O)NC3CCC3)cc3c2[C@@H](CCO)N([S@](=O)C(C)(C)C)C3)c1	none (no result: RAD52 anneal inh, CASP6 VEID inh, NSD2 HMT inh, MLL AF4-AF9 inh)
Cc1ccc(-c2[nH]c3cc(C(=O)NCCCn4ccnc4)ccc3c(=O)c2O)cc1	Ecoli rRNA inh -21, RAD52 anneal inh 80, MLL AF4-AF9 inh 57 (no result: NSD2 HMT inh) | DNA binder FP inactive
CCC(/C=C1\Sc2ccc(OC)cc2N1CCO)=C\c1sc2ccc(OC)cc2[n+]1CCO	RAD52 anneal inh 83 | DNA binder FP inactive
CN/C(=C\[N+](=O)[O-])NCCSCc1ccc(CN(C)C)o1	RAD52 anneal inh 61 (no result: Ecoli rRNA inh, NSD2 HMT inh) | DNA binder FP inactive
CC(/C=N/Nc1nc(C)cc(=O)[nH]1)=C\c1ccccc1	none
CCN1CCN(c2cc(C)c3cc(NC(=S)N4CCC5(CC4)OCCO5)ccc3n2)CC1	RAD52 anneal inh 56 | DNA binder FP inactive
C[C@H](CO)N1C[C@H](C)[C@H](CN(C)CC2CCOCC2)Oc2ncc(C#Cc3ccccc3)cc2C1=O	none (no result: NSD2 HMT inh)
CCCCCCCCCCCCCCCC[N+](C)(C)Cc1ccc(F)cc1	RAD52 anneal inh 91 (no result: NSD2 HMT inh) | DNA binder FP 26µM
CN(C)CCCNc1ccc(-c2n[nH]c(=O)c3ccccc23)cc1[N+](=O)[O-]	RAD52 anneal inh 66 (no result: Ecoli rRNA inh) | DNA binder FP inactive
CC(C)NC(=O)N(C)C[C@@H]1Oc2cc(C#Cc3ccc(F)cc3)ccc2S(=O)(=O)N([C@@H](C)CO)C[C@@H]1C	none (no result: NSD2 HMT inh)
Cc1noc(C)c1NC(=O)Nc1ccc2c(c1)C(=O)N([C@@H](C)CO)C[C@H](C)[C@H](CN(C)C(=O)Nc1ccc(C(F)(F)F)cc1)OCCCC[C@H](C)O2	none (no result: NSD2 HMT inh)
Cc1nc2cc(Oc3nc(NCCN(C)C)nc4ccsc34)ccc2s1	RAD52 anneal inh 78 | DNA binder FP inactive
N#CCCN(C(=O)CN1C(=O)NC2(CCCC2)C1=O)c1ccccc1F	none (no result: Ecoli rRNA inh, RAD52 anneal inh, CASP6 VEID inh, MLL AF4-AF9 inh)
Cc1cc2nc(N=C(N)N)nc(C)c2cc1C	RAD52 anneal inh 84 | DNA binder FP inactive
Cc1cc(C(=O)OC(C)C(=O)NC2CCCCC2C)c2ccccc2n1 (centres undefined)	RAD52 anneal inh 51 (no result: Ecoli rRNA inh, NSD2 HMT inh) | DNA binder FP inactive

Screening results from PubChem.
